Test results taken from ChEMBL document CHEMBL4513146, “CO-ADD screening of Karazin Kharkiv National University (Ukraine) compounds”.
Measured potencies and affinities stand elsewhere.

System: Staphylococcus aureus
Conditions: Concentration 32 ug.mL-1;; ASSAY_TEST Inhibition of Bacterial Growth; detection method Absorption (OD600); MEDIA CAMHB; plate type 384well; NBS; CORNING #3640; time 18 hr

Row | Structure (SMILES) | Inhibition [%]
1 | Cc1nnc2c(=O)n(CC(=O)Nc3ccccc3F)c3ccccc3n12 | -11.2
2 | O=C(Cn1nc2ccc(-c3ccc(Cl)cc3)nn2c1=O)N1CCN(c2ccccc2)CC1 | -1.88
3 | COc1cccc(-n2ccn3c(SCc4ccccc4Cl)nnc3c2=O)c1 | 8.33
4 | CCOc1ccc(NC(=O)Cn2nc3ccc(-c4ccc(C)c(C)c4)nn3c2=O)cc1 | 3.86
5 | Cc1cc2nn(CC(=O)Nc3cccc(C)c3C)c(=O)n2c(Nc2ccc(F)c(C)c2)n1 | 2.54
6 | CSc1cccc(NC(=O)Cn2c(=O)c3nnc(C)n3c3ccccc32)c1 | -2.91
7 | CCOc1ccccc1NC(=O)Cn1nc2c3cc(-c4ccc(Cl)cc4)nn3ccn2c1=O | 6.48
8 | CCc1nnc2c(S(=O)(=O)N(Cc3ccccc3C)c3ccc(C(C)C)cc3)cccn12 | 3.95
9 | Cc1cccc(Oc2nc3ccccc3n3c(=O)n(CC(=O)NCc4ccco4)nc23)c1C | 3.87
10 | COc1cccc(-n2ccn3c(SC(C)C(=O)c4ccc(C)c(C)c4)nnc3c2=O)c1 (stereo not drawn) | 13.98
11 | Cc1oc(-c2ccccc2)nc1CSc1nc2ccccc2n2c(C)nnc12 | 4.04
12 | N#Cc1ccc(NC(=O)Cn2nc3c(SC4CCCCC4)nccn3c2=O)cc1 | 7.35
13 | Cc1cccc(Sc2nccn3c(=O)n(CC(=O)N4CCN(c5ccc(F)cc5)CC4)nc23)c1 | -10.95
14 | COc1cccc(-n2ccn3c(SCC#N)nnc3c2=O)c1 | 16.24
15 | Cc1ccc(CNC(=O)CSc2nnc3c4cc(-c5ccc(F)cc5)nn4ccn23)cc1 | 12.38
16 | O=c1c2nnc(SCc3ccccc3F)n2ccn1-c1ccc(F)cc1 | 19.41
17 | COc1ccc(Cl)cc1NC(=O)CSc1nc2ccccc2n2cnnc12 | 12.82
18 | O=C(CSc1nnc2c(=O)n(-c3ccccc3)ccn12)Nc1ccc(Cl)cc1 | 3.58
19 | COc1cccc(-n2ccn3c(SCc4cccc(Cl)c4)nnc3c2=O)c1 | 12.15
20 | O=c1c2nnc(-c3ccc([N+](=O)[O-])cc3)n2ccn1-c1ccc(F)c(F)c1 | -6.17

Row | Structure (SMILES) | Inhibition [%]
21 | O=C(Cn1nc2c(SC3CCCCC3)nccn2c1=O)Nc1cccc(Br)c1 | -4.73
22 | Cc1ccc(CNC(=O)Cn2nc3ccc(SCc4ccc(Cl)cc4)nn3c2=O)cc1 | 11.66
23 | CCCN(C)c1nccn2c(=O)n(CC(=O)Nc3ccc(C#N)cc3)nc12 | 14.04
24 | COc1ccc(-c2nc(CSc3nc4ccccc4n4c(C(C)C)nnc34)c(C)o2)cc1 | -9.17
25 | CCc1cccc(NC(=O)Cn2nc3ccc(SC(C)C)nn3c2=O)c1 | 3.75
26 | Cc1ccc(F)cc1NC(=O)CSc1nc2ccccc2n2c(C)nnc12 | 2.37
27 | CCOC(=O)c1ccc(NC(=O)Cn2nc3ccc(Sc4cccc(F)c4)nn3c2=O)cc1 | 9.91
28 | Cc1ccc(-c2ccc3nn(Cc4ccc(F)cc4Cl)c(=O)n3n2)cc1C | 8.63
29 | Cc1ccc(F)cc1NC(=O)CSc1nnc2ccc(C(=O)Nc3cccc(F)c3)cn12 | 13.04
30 | Cc1cccc(NC(=O)Cn2nc3c4cc(-c5ccc(F)cc5)nn4ccn3c2=O)c1C | -2.18
31 | CCc1ccc(NC(=O)Cn2nc3c4cc(-c5ccc(Cl)cc5)nn4ccn3c2=O)cc1 | 10.21
32 | Cc1ccc(NC(=O)Cn2nc3c4cc(-c5ccc(C)c(C)c5)nn4ccn3c2=O)cc1 | 7.11
33 | O=C(CSc1nnc2c(=O)n(-c3cccc(F)c3)ccn12)c1ccc(F)cc1 | 5.39
34 | O=c1c2nn(Cc3cccc(Cl)c3)c(=O)n2ccn1-c1ccccc1 | 0.94
35 | Cc1ccc(NC(=O)Cn2nc3c(SCc4ccc(Cl)cc4)nccn3c2=O)cc1F | 5.52
36 | Cc1ccc(-c2cc3c4nnc(CCC(=O)NCCCc5ccccc5)n4ccn3n2)cc1C | 6.48
37 | COC(=O)c1ccc(CN(c2ccc(C)cc2)S(=O)(=O)c2ccc3nnc(C)n3c2)o1 | 4.75
38 | Cc1ccc(C)c(NC(=O)Cn2nc3c(Sc4ccccc4)nccn3c2=O)c1 | 6.23
39 | Cc1cc(C)c(NC(=O)Cn2nc3c4c5c(sc4ncn3c2=O)CCCC5)c(C)c1 | 8.81

System: Escherichia coli
Conditions: Concentration 32 ug.mL-1;; ASSAY_TEST Inhibition of Bacterial Growth; detection method Absorption (OD600); MEDIA CAMHB; plate type 384well; NBS; CORNING #3640; time 18 hr

Row | Structure (SMILES) | Inhibition [%]
40 | Cc1nnc2c(=O)n(CC(=O)Nc3ccccc3F)c3ccccc3n12 | 1.77
41 | O=C(Cn1nc2ccc(-c3ccc(Cl)cc3)nn2c1=O)N1CCN(c2ccccc2)CC1 | -5.05
42 | COc1cccc(-n2ccn3c(SCc4ccccc4Cl)nnc3c2=O)c1 | -9.75
43 | CCOc1ccc(NC(=O)Cn2nc3ccc(-c4ccc(C)c(C)c4)nn3c2=O)cc1 | -6.73
44 | Cc1cc2nn(CC(=O)Nc3cccc(C)c3C)c(=O)n2c(Nc2ccc(F)c(C)c2)n1 | -7.8
45 | CSc1cccc(NC(=O)Cn2c(=O)c3nnc(C)n3c3ccccc32)c1 | 2.47
46 | CCOc1ccccc1NC(=O)Cn1nc2c3cc(-c4ccc(Cl)cc4)nn3ccn2c1=O | 1.3
47 | CCc1nnc2c(S(=O)(=O)N(Cc3ccccc3C)c3ccc(C(C)C)cc3)cccn12 | -8.12
48 | Cc1cccc(Oc2nc3ccccc3n3c(=O)n(CC(=O)NCc4ccco4)nc23)c1C | -6.2
49 | COc1cccc(-n2ccn3c(SC(C)C(=O)c4ccc(C)c(C)c4)nnc3c2=O)c1 (stereo not drawn) | 1.22
50 | Cc1oc(-c2ccccc2)nc1CSc1nc2ccccc2n2c(C)nnc12 | 4.8
51 | N#Cc1ccc(NC(=O)Cn2nc3c(SC4CCCCC4)nccn3c2=O)cc1 | -8.54
52 | Cc1cccc(Sc2nccn3c(=O)n(CC(=O)N4CCN(c5ccc(F)cc5)CC4)nc23)c1 | -6.75
53 | COc1cccc(-n2ccn3c(SCC#N)nnc3c2=O)c1 | 0.96
54 | Cc1ccc(CNC(=O)CSc2nnc3c4cc(-c5ccc(F)cc5)nn4ccn23)cc1 | -2.28
55 | O=c1c2nnc(SCc3ccccc3F)n2ccn1-c1ccc(F)cc1 | -3.23
56 | COc1ccc(Cl)cc1NC(=O)CSc1nc2ccccc2n2cnnc12 | 5.77
57 | O=C(CSc1nnc2c(=O)n(-c3ccccc3)ccn12)Nc1ccc(Cl)cc1 | -4.07
58 | COc1cccc(-n2ccn3c(SCc4cccc(Cl)c4)nnc3c2=O)c1 | -0.34
59 | O=c1c2nnc(-c3ccc([N+](=O)[O-])cc3)n2ccn1-c1ccc(F)c(F)c1 | -1.2

Row | Structure (SMILES) | Inhibition [%]
60 | O=C(Cn1nc2c(SC3CCCCC3)nccn2c1=O)Nc1cccc(Br)c1 | -7.3
61 | Cc1ccc(CNC(=O)Cn2nc3ccc(SCc4ccc(Cl)cc4)nn3c2=O)cc1 | -2.92
62 | CCCN(C)c1nccn2c(=O)n(CC(=O)Nc3ccc(C#N)cc3)nc12 | -2.47
63 | COc1ccc(-c2nc(CSc3nc4ccccc4n4c(C(C)C)nnc34)c(C)o2)cc1 | -2.62
64 | CCc1cccc(NC(=O)Cn2nc3ccc(SC(C)C)nn3c2=O)c1 | -0.03
65 | Cc1ccc(F)cc1NC(=O)CSc1nc2ccccc2n2c(C)nnc12 | 1.62
66 | CCOC(=O)c1ccc(NC(=O)Cn2nc3ccc(Sc4cccc(F)c4)nn3c2=O)cc1 | -1.47
67 | Cc1ccc(-c2ccc3nn(Cc4ccc(F)cc4Cl)c(=O)n3n2)cc1C | -0.58
68 | Cc1ccc(F)cc1NC(=O)CSc1nnc2ccc(C(=O)Nc3cccc(F)c3)cn12 | 0.82
69 | Cc1cccc(NC(=O)Cn2nc3c4cc(-c5ccc(F)cc5)nn4ccn3c2=O)c1C | -5.27
70 | CCc1ccc(NC(=O)Cn2nc3c4cc(-c5ccc(Cl)cc5)nn4ccn3c2=O)cc1 | 3.59
71 | Cc1ccc(NC(=O)Cn2nc3c4cc(-c5ccc(C)c(C)c5)nn4ccn3c2=O)cc1 | -1.34
72 | O=C(CSc1nnc2c(=O)n(-c3cccc(F)c3)ccn12)c1ccc(F)cc1 | 1.51
73 | O=c1c2nn(Cc3cccc(Cl)c3)c(=O)n2ccn1-c1ccccc1 | -5.32
74 | Cc1ccc(NC(=O)Cn2nc3c(SCc4ccc(Cl)cc4)nccn3c2=O)cc1F | 0.08
75 | Cc1ccc(-c2cc3c4nnc(CCC(=O)NCCCc5ccccc5)n4ccn3n2)cc1C | 1.28
76 | COC(=O)c1ccc(CN(c2ccc(C)cc2)S(=O)(=O)c2ccc3nnc(C)n3c2)o1 | -4.99
77 | Cc1ccc(C)c(NC(=O)Cn2nc3c(Sc4ccccc4)nccn3c2=O)c1 | -5.56
78 | Cc1cc(C)c(NC(=O)Cn2nc3c4c5c(sc4ncn3c2=O)CCCC5)c(C)c1 | -5.83
